Activity calls are given as the source filed them. The calls were made as follows: active = hit-call score of the fitted dose curve at least 0.9, where 1 is the maximum; inactive = score below 0.9.

Our source for the outcome and AC50 values is PubChem BioAssay (EPA / NIEHS).

Read-out in assay [1]: Transforming growth factor beta 1 (TGFb1), TGFB1 (gene 7040)
The assay is described as follows: BSK_KF3CT_TGFb1: BioMAP Diversity Plus: KF3CT Assay for Transforming growth factor beta 1 (TGFb1) Biomarker Activity (AID 2283072). The following applies: primary human keratinocytes with fibroblasts; actives raise or lower the signal. In a few lines: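 ELISA quantifies TGF-b1 at 24 h post-dose in a primary human skin co-culture of keratinocytes and fibroblasts, with gain or loss judged against DMSO. Parallel SRB total-protein staining flags overt cytotoxicity.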

Read-out in assay [2]: C-C motif chemokine 2 (Homo sapiens) (UniProt P13500)
The assay is described as follows: BSK_KF3CT_MCP1: BioMAP Diversity Plus: KF3CT Assay for Monocyte Chemoattractant Protein 1 (MCP1/CCL2) Biomarker Activity (AID 2283073). As to conditions: primary human keratinocytes with fibroblasts; actives raise or lower the signal. In a few lines: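 Human keratinocyte plus foreskin fibroblast primary co-culture exposed to chemical for 24 h. MCP-1 levels measured by ELISA. Bidirectional curve fitting relative to DMSO negative control as baseline.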

Read-out in assay [3]: Matrix Metallopeptidase 9 (MMP9), MMP9 (gene 4318)
The assay is described as follows: BSK_KF3CT_MMP9: BioMAP Diversity Plus: KF3CT Assay for Matrix Metallopeptidase 9 (MMP9) Biomarker Activity (AID 2283074). The following applies: primary human keratinocytes with fibroblasts; actives raise or lower the signal. In a few lines: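 ELISA read-out of MMP-9 at 24 h post-dosing in a co-culture of human skin keratinocytes and foreskin fibroblasts. Gain or loss of signal was fitted in both directions against DMSO.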

Read-out in assay [4]: urokinase plasminogen activator (uPA), PLAU (gene 5328)
Description: BSK_KF3CT_uPA: BioMAP Diversity Plus: KF3CT Assay for urokinase plasminogen activator (uPA) Biomarker Activity (AID 2283075). The following applies: primary human keratinocytes with fibroblasts; actives raise or lower the signal. In a few lines: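 Skin co-culture (keratinocytes + foreskin fibroblasts), human primary; 24 h post-dose; uPA by ELISA; gain/loss fit vs DMSO baseline.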

Read-out in assay [5]: CD40, CD40 (gene 958)
The assay is described as follows: BSK_LPS_CD40: BioMAP Diversity Plus: LPS Assay for CD40 Biomarker Activity (AID 2283076). As to conditions: primary human HUVEC with PBMC; actives raise or lower the signal. An outline of the steps:
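Primary human umbilical vein endothelial cells co-cultured with peripheral blood mononuclear cells, LPS-stimulated, were dosed with chemical and read 24 h later. CD40 levels were measured by ELISA and fitted bidirectionally against DMSO as negative control and baseline.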

Read-out in assay [6]: E-selectin (Homo sapiens) (UniProt P16581)
The assay is described as follows: BSK_LPS_Eselectin: BioMAP Diversity Plus: LPS Assay for Eselectin Biomarker Activity (AID 2283077). As to conditions: primary human HUVEC with PBMC; actives raise or lower the signal. In a few lines:
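Human umbilical vein endothelial cells co-cultured with peripheral blood mononuclear cells under LPS stimulation; E-selectin measured by ELISA 24 h after chemical dosing. Activity fitted bidirectionally against DMSO as negative control and baseline.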

The nature of assay [7]: BSK_LPS_SRB: Viability Assessment in the BioMAP Diversity Plus: LPS Assay (AID 2283079).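 Also: total protein by sulforhodamine B absorbance as a cytotoxicity measure; measured one day after compound addition.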 The following applies: primary human HUVEC with PBMC. An outline of the steps:
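Human umbilical vein endothelial cells co-cultured with PBMC (LPS system) were dosed for 24 h. Total protein was stained with 0.1% sulforhodamine B after 10% TCA fixation, read at 560 nm, and fitted bidirectionally against DMSO baseline.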

Read-out in assay [8]: Interleukin-1 alpha (IL1a), IL1A (gene 3552)
The assay is described as follows: BSK_LPS_IL1a: BioMAP Diversity Plus: LPS Assay for Interleukin-1 alpha (IL1a) Biomarker Activity (AID 2283080). As to conditions: primary human HUVEC with PBMC; actives raise or lower the signal. An outline of the steps: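 Human umbilical vein endothelial cells co-cultured with peripheral blood mononuclear cells were LPS-stimulated and exposed to test chemicals for 24 h. IL-1 alpha was quantified by ELISA, with bidirectional curve fitting against DMSO as the negative control and baseline.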

Read-out in assay [9]: Monocyte Chemoattractant Protein-1 (MCP1), CCL2 (gene 6347)
Description: BSK_LPS_MCP1: BioMAP Diversity Plus: LPS Assay for Monocyte Chemoattractant Protein-1 (MCP1) Biomarker Activity (AID 2283081). As to conditions: primary human HUVEC with PBMC; actives raise or lower the signal. An outline of the steps:
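HUVEC plus PBMC co-culture (human primary cells, LPS system) exposed to test chemical for 24 h; MCP-1 measured by ELISA. Bidirectional curve fitting against DMSO baseline; parallel SRB total-protein staining flags overt cytotoxicity.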

A short description of assay [10]: BSK_LPS_PGE2: BioMAP Diversity Plus: LPS Assay for Prostaglandin E2 (PGE2) Biomarker Activity (AID 2283082). As to conditions: primary human HUVEC with PBMC; actives raise or lower the signal. In a few lines: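 PGE2 release measured by ELISA in an LPS-activated co-culture of human umbilical vein endothelial cells and peripheral blood mononuclear cells, read at 24 h post-dosing. DMSO served as baseline for bidirectional curve fitting.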

Read-out in assay [11]: Macrophage colony-stimulating factor (MCSF), CSF1 (gene 1435)
Description: BSK_LPS_MCSF: BioMAP Diversity Plus: LPS Assay for Macrophage colony-stimulating factor (MCSF) Biomarker Activity (AID 2283083). As to conditions: primary human HUVEC with PBMC; actives raise or lower the signal. An outline of the steps:
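Human umbilical vein endothelial cells co-cultured with peripheral blood mononuclear cells were exposed to compound for 24 h. M-CSF levels were measured by ELISA, and bidirectional curve fitting used DMSO as the negative control and baseline.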

Read-out in assay [12]: Tissue Factor, F3 (gene 2152)
The assay is described as follows: BSK_LPS_TissueFactor: BioMAP Diversity Plus: LPS Assay for Tissue Factor Biomarker Activity (AID 2283084). The following applies: primary human HUVEC with PBMC; actives raise or lower the signal. In a few lines:
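Human umbilical vein endothelial cells co-cultured with peripheral blood mononuclear cells were dosed and stimulated with LPS. Cell-surface CD142 was quantified by ELISA at 24 h. Activity was fitted bidirectionally against DMSO baseline.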

Read-out in assay [13]: Tumor necrosis factor (Homo sapiens) (UniProt P01375)
The assay is described as follows: BSK_LPS_TNFa: BioMAP Diversity Plus: LPS Assay for Tumour Necrosis Factor alpha (TNFa) Biomarker Activity (AID 2283085). The following applies: primary human HUVEC with PBMC; actives raise or lower the signal. In a few lines: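 TNFa was quantified by ELISA in LPS-activated co-cultures of human endothelial cells and PBMC, 24 h post-dosing. Both increases and decreases versus DMSO were fitted.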

Read-out in assay [14]: Vascular cell adhesion molecule 1 (VCAM1), VCAM1 (gene 7412)
Description: BSK_LPS_VCAM1: BioMAP Diversity Plus: LPS Assay for Vascular cell adhesion molecule 1 (VCAM1) Biomarker Activity (AID 2283086). The following applies: primary human HUVEC with PBMC; actives raise or lower the signal. An outline of the steps:
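VCAM-1 quantified by ELISA in an LPS-activated co-culture of human endothelial cells and peripheral blood mononuclear cells, read 24 h post-treatment. Fitted in both directions versus DMSO; parallel SRB staining flags overt cytotoxicity.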

Read-out in assay [15]: CD40, CD40 (gene 958)
Description: BSK_SAg_CD40: BioMAP Diversity Plus: SAg Assay for CD40 Biomarker Activity (AID 2283088). The following applies: primary human HUVEC with PBMC; actives raise or lower the signal. In a few lines: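 Human umbilical vein endothelial cells co-cultured with PBMC; CD40 levels measured by ELISA with fluorescence read-out 24 h after chemical dosing. Gain or loss of signal fitted bidirectionally against DMSO baseline.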

Read-out in assay [16]: CD69, CD69 (gene 969)
Description: BSK_SAg_CD69: BioMAP Diversity Plus: SAg Assay for CD69 Biomarker Activity (AID 2283089). As to conditions: primary human HUVEC with PBMC; actives raise or lower the signal. In a few lines:
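Primary human vascular co-culture (umbilical vein endothelium with peripheral blood mononuclear cells) exposed to test chemical for 24 h. CD69 levels quantified by fluorescence ELISA; DMSO served as negative control for bidirectional fitting.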

Read-out in assay [17]: Monocyte Chemoattractant Protein-1 (MCP1), CCL2 (gene 6347)
Description: BSK_SAg_MCP1: BioMAP Diversity Plus: SAg Assay for Monocyte Chemoattractant Protein-1 (MCP1) Biomarker Activity (AID 2283090). The following applies: primary human HUVEC with PBMC; actives raise or lower the signal. In a few lines:
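Values derive from bidirectional fitting of ELISA-measured MCP1 against DMSO controls. Readings were taken 24 h after dosing human vascular endothelial cells co-cultured with peripheral blood mononuclear cells under superantigen stimulation.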

Read-out in assay [18]: E-selectin (Homo sapiens) (UniProt P16581)
The assay is described as follows: BSK_SAg_Eselectin: BioMAP Diversity Plus: SAg Assay for Eselectin Biomarker Activity (AID 2283091). As to conditions: primary human HUVEC with PBMC; actives raise or lower the signal. An outline of the steps: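 HUVEC co-cultured with PBMC, compound dosed then read at 24 h; E-selectin measured by ELISA. Activity fitted bidirectionally against DMSO as negative control and baseline.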

Read-out in assay [19]: Interleukin-8 (IL8), CXCL8 (gene 3576)
The assay is described as follows: BSK_LPS_IL8: BioMAP Diversity Plus: LPS Assay for Interleukin-8 (IL8) Biomarker Activity (AID 2283078). As to conditions: primary human HUVEC with PBMC; actives raise or lower the signal. An outline of the steps:
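Human umbilical vein endothelial cells co-cultured with PBMC were stimulated with LPS; IL-8 levels were measured by ELISA 24 h after chemical dosing. Activity was fitted bidirectionally against DMSO as negative control and baseline.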

Read-out in assay [20]: CD38, CD38 (gene 952)
The assay is described as follows: BSK_SAg_CD38: BioMAP Diversity Plus: SAg Assay for CD38 Biomarker Activity (AID 2283087). The following applies: primary human HUVEC with PBMC; actives raise or lower the signal. An outline of the steps: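 CD38 quantified by ELISA (fluorescence) in a superantigen-activated endothelial cell–PBMC co-culture at 24 h post-dose. Activity fitted in both directions relative to DMSO; parallel SRB and Alamar Blue cytotoxicity read-outs.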

Sequence of Tumor necrosis factor (Homo sapiens) (P01375 whole entry, looked up): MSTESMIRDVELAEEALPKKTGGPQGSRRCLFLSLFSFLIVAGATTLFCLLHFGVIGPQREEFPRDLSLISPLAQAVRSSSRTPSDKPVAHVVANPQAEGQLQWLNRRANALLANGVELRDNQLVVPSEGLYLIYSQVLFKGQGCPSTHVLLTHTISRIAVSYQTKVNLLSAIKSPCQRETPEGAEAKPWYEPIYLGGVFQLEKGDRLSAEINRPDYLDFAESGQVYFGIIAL
Sequence of E-selectin (Homo sapiens) (P16581 whole entry, looked up): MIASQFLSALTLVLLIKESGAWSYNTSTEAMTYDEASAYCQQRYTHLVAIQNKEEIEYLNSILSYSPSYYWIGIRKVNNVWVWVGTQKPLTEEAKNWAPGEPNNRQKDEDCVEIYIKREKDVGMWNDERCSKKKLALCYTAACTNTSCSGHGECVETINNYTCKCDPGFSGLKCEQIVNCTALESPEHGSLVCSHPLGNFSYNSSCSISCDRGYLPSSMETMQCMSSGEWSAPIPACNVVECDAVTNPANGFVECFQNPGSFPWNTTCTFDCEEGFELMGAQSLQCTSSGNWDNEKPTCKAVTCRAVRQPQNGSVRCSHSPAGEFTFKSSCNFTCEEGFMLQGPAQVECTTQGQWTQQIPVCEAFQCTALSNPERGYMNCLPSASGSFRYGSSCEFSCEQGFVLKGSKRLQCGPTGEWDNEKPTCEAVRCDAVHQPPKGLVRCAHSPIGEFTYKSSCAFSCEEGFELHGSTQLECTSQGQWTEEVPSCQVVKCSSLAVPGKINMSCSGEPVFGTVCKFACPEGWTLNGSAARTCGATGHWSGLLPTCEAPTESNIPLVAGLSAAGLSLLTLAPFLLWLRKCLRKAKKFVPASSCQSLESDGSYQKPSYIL

As usually defined, the AC50 is the midpoint of the concentration-response curve, whichever way the signal moves. For the compound `CSC(=O)c1c(C(F)F)nc(C(F)(F)F)c(C(=O)SC)c1CC(C)C`, the result in assay [1], in [2], in assay [3], in [4], in [9] and in [10] was inactive. For the same compound, the result in assay [12], in assay [13], in assay [14] and in assay [16] was inactive. In addition, the half-maximal activity concentration (AC50) in assay [5] was 16.3 µM (active); in assay [6] it was 5.05 µM (active); in assay [7], 26.3 µM (active); in assay [8] it was 15.1 µM (active); in assay [11], 20 µM (active); in assay [15], 34 µM (active). The results for the AC50 in assay [17] and in assay [18] were 13.9 µM (active) and 13.1 µM (active), respectively.
For the compound `COP(=O)(OC)O/C(C)=C/C(=O)N(C)C`, the result in assay [1], in [2], in assay [3], in assay [4], in assay [5] and in assay [6] was inactive. The outcome in assay [19], in assay [7], in assay [8], in [9], in assay [11] and in [12] was inactive. In addition, the result in assay [13], in assay [14], in assay [15], in assay [16], in assay [17] and in assay [18] was inactive. Further, in assay [10], the AC50 was 17.3 µM (active).
For the compound `Clc1nc(Cl)nc(Nc2ccccc2Cl)n1`, the result in [1], in [2], in assay [3], in assay [4], in assay [5] and in assay [6] was inactive. Further, the result in [19], in assay [7], in assay [8], in assay [9], in [10] and in assay [11] was inactive. The outcome in assay [12], in assay [13], in assay [14], in assay [20], in [15] and in assay [16] was inactive. In addition, the result in [17] and in assay [18] was inactive.
